# From PubChem BioAssay (NCATS)
# Active and inactive are the calls of the source. Calls follow the shape of the full dose curve.
# Experiment: qHTS drug screen for cell cycle checkpoint inhibitors in PARPi-resistant BRCA-mutant ovarian cancer cell lines. (AID 1963452)
# Conditions: PEO1/OlaR viability, CellTiter-Glo luminescence, 96 h, stronger effect = lower value
# In short: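 PEO1, PEO4 and PEO1/OlaR ovarian cancer cells, 600 per well, exposed 96 h at 37C to a dilution series. Viability read by CellTiter-Glo luminescence, normalized to DMSO and empty wells; activity summarized as Z-AUC.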
# [1] = measured here: PEO1 parental Z-AUC
Structure (SMILES),Z-AUC,Z-AUC [1],Z-AUC (measured here: PEO4 Z-AUC)
CCCCCNC(=O)N1CCC(CN(Cc2ccc(Cl)cc2)Cc2ccc([N+](=O)[O-])s2)C1 (stereo unspecified),-0.865 (inactive),0.128,-0.734
N[C@@]1(C(=O)O)CS(=O)(=O)[C@H]2[C@H](C(=O)O)[C@H]21,-0.18 (inactive),0.223,0.235
CC(C)=CC[C@@H](O)C1=CC(=O)c2c(O)ccc(O)c2C1=O,-0.228 (inactive),-0.402,-0.229
COc1cccc2c1CCCC2CCCN1CCN(C2CCCCC2)CC1 (stereo unspecified),0.972 (inactive),0.889,0.366
CCS(=O)(=O)N1CC(CC#N)(n2cc(-c3ncnc4[nH]ccc34)cn2)C1,0.685 (inactive),0.902,0.44
COc1ccc(-c2coc3cc(O)cc(O)c3c2=O)cc1,1.34 (inactive),0.911,1.85
Oc1ccc(C2CCN(c3ccnc4ccccc34)CC2)cc1O,0.817 (inactive),-0.32,0.401
C[N+](C)(C)CC(=O)O,-0.734 (inactive),0.456,-0.678
CCNc1cc(NC2CCC(O)CC2)nc(Nc2ccc3c(ccn3Cc3ccccc3)c2)n1 (stereo unspecified),0.474 (inactive),0.235,0.72
c1ccc2c(Cc3c[nH]c4ccccc34)c[nH]c2c1,0.829 (inactive),0.126,-0.359
COc1cc2ncnc(-n3nc(-c4ccccn4)nc3N)c2cc1OC,-0.168 (inactive),0.627,0.697
CC(=O)Nc1ccc([C@H](C)C(=O)Nc2ncc(C(C)C)s2)cc1,-0.905 (inactive),-1.74,-1.22
CN[C@@H](C)C(=O)N[C@H]1CN(C(=O)CC(C)C)CC[C@H]2CC[C@@H](C(=O)NC(c3ccccc3)c3ccccc3)N2C1=O,0.77 (inactive),0.371,-0.22
CO[C@@H](C(=O)N1Cc2[nH]nc(NC(=O)c3ccc(N4CCN(C)CC4)cc3)c2C1)c1ccccc1,-0.0482 (inactive),0.272,-0.117
NC(=O)[C@@H](CCC(F)(F)F)N(Cc1ccc(-c2ncon2)cc1F)S(=O)(=O)c1ccc(Cl)cc1,0.459 (inactive),0.342,0.442
Clc1ccc(COC(Cn2ccnc2)c2ccc(Cl)cc2Cl)cc1 (stereo unspecified),0.343 (inactive),0.179,0.161
COc1ccc2cc(-c3nc(-c4ccc(S(C)=O)cc4)[nH]c3-c3ccncc3)ccc2c1 (stereo unspecified),-0.0857 (inactive),-0.107,-0.281
O=C(O)CCC1CCC(c2cc(F)ccc2F)(S(=O)(=O)c2ccc(Cl)cc2)CC1 (stereo unspecified),1.02 (inactive),0.969,0.83
CC(C)(Cc1ccc2ccccc2c1)NC[C@@H](O)COc1cccc(Cl)c1C#N,0.779 (inactive),1.04,0.976

Structure (SMILES),Z-AUC,Z-AUC [1],Z-AUC (measured here: PEO4 Z-AUC)
CC(C)n1cnc2c(NCCCCCCNC(=O)OC(C)(C)C)nc(NCCO)nc21,0.728 (inactive),0.841,1.56
Clc1ccc(CCC(Cn2ccnc2)Sc2c(Cl)cccc2Cl)cc1 (stereo unspecified),1.27 (inactive),0.807,0.874
Cc1ccn(-c2ccc(-c3ncco3)cc2)c(=O)c1-c1ccc2nc(N)ncc2c1,1.02 (inactive),0.788,1.07
NC(=O)c1cccc(-c2cc(Nc3ccc(OC(F)(F)F)cc3)ncn2)c1,1.26 (inactive),0.548,0.648
CC(C)C(=O)Nc1ncc(-c2cc(C(F)F)nn2-c2c(Cl)cccc2Cl)s1,-0.482 (inactive),0.209,0.42
CCOC(=O)C1=C(N)Oc2ccc(Br)cc2C1C(C#N)C(=O)OCC (stereo unspecified),1.64 (inactive),1.22,1.22
O=C(NOCC(O)CO)c1cc(Br)c(F)c(F)c1Nc1ccc(I)cc1F (stereo unspecified),0.348 (inactive),0.513,0.38
COc1cc(NC(=O)c2ccc(-c3ccc(Cl)cc3)o2)cc(OC)c1,-0.479 (inactive),-0.389,-0.303
O=C(Nc1ccccc1-c1cn2c(CN3CCNCC3)csc2n1)c1cnc2ccccc2n1,0.244 (inactive),0.118,-0.298
CN1CCN(CCOc2cc(OC3CCOCC3)c3c(Nc4c(Cl)ccc5c4OCO5)ncnc3c2)CC1,0.642 (inactive),0.934,1.23
O=C1C(Cl)=C(NCCN2CCOCC2)C(=O)c2ncccc21,-1.13 (inactive),-1.16,-1.1
CN(C[C@@H]1COCCO1)S(=O)(=O)Nc1ccc2ccc3ncc(-c4cnn(C)c4)cc3c(=O)c2c1,-0.656 (inactive),-0.332,-0.0714
O=c1cc(CN2CCOCC2)occ1OCCCCCSc1ccnc2cc(C(F)(F)F)ccc12,-0.111 (inactive),-0.421,-0.0909
O=C(N[C@@H](c1ccccc1)[C@@H]1CCCCN1)c1cccc(C(F)(F)F)c1Cl,0.7 (inactive),0.513,0.741
Cc1ccc(Nc2cc(-c3cccc(N4C(=O)c5ccccc5C4=O)c3)ncn2)cc1NS(C)(=O)=O,-0.648 (inactive),-0.644,-0.365
COc1ccc2c(Oc3ccc(NC(=O)c4c(C)n(CC(C)(C)O)n(-c5ccccc5)c4=O)cc3F)ccnc2c1,-0.152 (inactive),0.199,0.0396
Clc1ccc(C(c2ccc(Cl)cc2)n2cc[n+](CC(OCc3ccc(Cl)cc3Cl)c3ccc(Cl)cc3Cl)c2)cc1 (stereo unspecified),0.167 (inactive),-0.468,-0.455
COc1cc(Nc2ncc(F)c(Nc3ccc4c(n3)NC(=O)C(C)(C)O4)n2)cc(OC)c1OC,0.179 (inactive),0.902,1.16
